Shiga toxin inh: A qHTS for Small Molecule Inhibitors of Shiga Toxin; Vero cells, Shiga toxin protein synthesis inhibition reporter; inhibition, % at 38.7 µM; hit rate 9.2% among 290,000; in the data active means inhibition mostly above about 28%, no sharp cut-off; inactive means mostly below about 43%
CHX counter: Cycloheximide Counterscreen for Small Molecule Inhibitors of Shiga Toxin; hit rate 12% among 300,000; cell reporter, cycloheximide protein synthesis inhibition counterscreen; max response, %; AID 2314, 2010; in the data active means max response mostly above about 13%, no sharp cut-off; inactive means mostly below about 14%; further: read at 38.3 µM for the half of the compounds with a filed dose
FBPA Giardia inh: qHTS Assay for Inhibitors of Fructose-1,6-bisphosphate Aldolase from Giardia Lamblia; A8B2U2; purified Giardia FBPA; Potency, µM (titrated, usually from 59.6 µM), usual class: inhibitors; hit rate 0.71% among 290,000; further: nearly all actives have a fitted effect of over 55% in size
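40 nM FBPA preincubated 10 min at RT with compound (up to 57.5 uM final), then substrate plus GAPDH/TPI/NAD/arsenate coupling and diaphorase/resazurin added. Fluorescence read after 20 min at RT, 525/598 nm.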
Sm TGR block: qHTS Assay for the Inhibitors of Schistosoma Mansoni Peroxiredoxins | Schistosoma mansoni thioredoxin glutathione reductase (TGR), Q962Y6 | purified TGR, DTNB reduction, TNB absorbance 405 nm | Potency, µM (doses to about 114 µM), most hits filed as inhibitors | hit rate 3% among 360,000; further: nearly all actives have a fitted effect of over 60% in size
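First, TGR (20 nM dispensed) and NADPH were mixed with compound. Second, a 15 min room-temperature incubation followed. Third, further NADPH and then DTNB were added to start the reaction. Finally, TNB absorbance was monitored kinetically.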
LmPK inhibitor: qHTS Assay for Inhibitors of Leishmania Mexicana Pyruvate Kinase (LmPK). purified LmPK, Kinase-Glo ATP luminescence, 1 h. Potency, µM (top dose mostly 57.5 µM), most hits filed as inhibitors. hit rate 0.37% among 290,000. AID 1721, 2009
Target sequence (Q27686 whole entry, looked up): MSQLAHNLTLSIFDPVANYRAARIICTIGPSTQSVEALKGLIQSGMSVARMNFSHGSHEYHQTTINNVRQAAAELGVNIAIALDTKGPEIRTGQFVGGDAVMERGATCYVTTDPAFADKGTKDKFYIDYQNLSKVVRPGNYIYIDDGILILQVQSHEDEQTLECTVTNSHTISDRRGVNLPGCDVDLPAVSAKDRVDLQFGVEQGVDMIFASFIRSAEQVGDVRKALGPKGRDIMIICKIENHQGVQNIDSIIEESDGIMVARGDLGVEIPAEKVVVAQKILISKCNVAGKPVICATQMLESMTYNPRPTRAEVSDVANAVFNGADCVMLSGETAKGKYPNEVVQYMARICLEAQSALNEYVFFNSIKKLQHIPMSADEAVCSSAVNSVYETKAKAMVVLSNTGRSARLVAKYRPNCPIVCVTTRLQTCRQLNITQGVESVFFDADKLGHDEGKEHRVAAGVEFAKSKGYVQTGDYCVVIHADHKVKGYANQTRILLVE
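In 50 mM imidazole pH 7.2 with 7 mM MgCl2, LmPK (0.1 nM) turned over PEP (0.5 mM) and ADP (0.1 mM) for 1 h at room temperature. Luciferase read-out of ATP.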
Tb PYK inh: qHTS of Trypanosoma Brucei Inhibitors; TbPYK enzyme, Kinase-Glo Plus ATP luminescence, 45 min; hit rate 0.12% among 410,000; Potency, µM (titrated, usually from 76.8 µM), actives largely listed as inhibitors; further: nearly all actives have a fitted effect of over 50% in size
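ADP (130 uM final) triggers the TbPYK reaction after compound addition; incubation is 45 min at room temperature. Kinase-Glo Plus is then added and luminescence imaged. Normalized data are fitted to concentration-effect curves.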
Numbers stand for hits; i = inactive; ? = inconclusive; nt = no result shown; + = active, no number; [ ] = remark or other dose. Many of the other results were omitted from the sample, so hits are more common in it than they were. Unless noted, the call rests on the fitted dose curve; in most records, active means well fitted curve in the direction sought with a large enough effect; inconclusive means small, poorly fitted or top-dose-only effect, or another doubt; inactive means no such curve, though single readings can be large; an effect the other way counts as inactive or inconclusive.

SMILES | Shiga toxin inh | CHX counter | FBPA Giardia inh | Sm TGR block | LmPK inhibitor | Tb PYK inh
O=C(CSc1nc2c([nH]c3ccccc32)c(=O)n1-c1ccc(Cl)cc1)NCC1CCCO1 (stereo not drawn) | nt | nt | nt | i | nt | i
O=C(c1cc2ccccc2oc1=O)N(Cc1ccccc1)C1CCS(=O)(=O)C1 (stereo not drawn) | + | 40.2 | i | i | i | i
CCc1ccccc1OCC(=O)Nc1cc(S(=O)(=O)N(CC)CC)ccc1N1CCOCC1 | nt | nt | nt | i | nt | i
COc1cccc(C2NC(=O)CCC2[N+](=O)[O-])c1 (stereo not drawn) | i | i | i | i | i | i
O=C(Nc1ccc2ncccc2c1)c1cccc(Br)c1 | 46.8 | 38.9 | ? | i | i | i
O=C(CC1Sc2ccccc2NC1=O)Nc1cccc(-c2nnc3n2CCCCC3)c1 (stereo not drawn) | 96.5 | i | i | i | i | i
CCc1nnc(NC(=O)c2ccc(C)o2)s1 | 44.0 | 36.2 | i | i | i | i
CCOC(=O)N/N=C/c1ccc(Oc2ccccc2)cc1 | 104 | 41 | i | i | i | i
N#C/C(=C\c1cccc([N+](=O)[O-])c1)C(=O)Nc1cccnc1 | i | i | i | i | i | i
O=C(CCn1c(=O)c2cccn2c2cccnc21)N1CCN(c2ccc(F)cc2)CC1 | nt | nt | nt | i | nt | i
CCn1c(SCCN2CCCCC2)nc2c1c(=O)n(C)c(=O)n2C | nt | nt | nt | nt | nt | i
O=S(=O)(Nc1ccc(-c2ccc(N3CCCC3)nn2)cc1)c1ccc(OC(F)(F)F)cc1 | nt | nt | nt | i | nt | i
C(=N\Nc1ncnc2ccccc12)/c1ccccc1 | 71.1 | 24.1 | i | i | i | i
Cc1cnc(C(=O)Nc2ccccc2-n2cccc2)cn1 | i | i | i | 50µM | i | i
O=C(CCCc1nc(-c2ccccc2)no1)N1CCOCC1 | i | 18 | i | i | i | i
O=c1c2c3c(sc2n(Cc2ccccc2F)c(=O)n1-c1ccc(Cl)cc1)CCCC3 | nt | nt | nt | i | nt | i
CN=C1NC(C)(C)C2CCC(C)(CC2)S1 | nt | nt | nt | nt | nt | i
CCN(CC)CCNC(=O)c1ccc(Cn2c(=O)c3cccn3c3cccnc32)cc1 | nt | nt | nt | i | nt | i
Cc1ccc(-c2noc(CSc3nc(N)cc(N)n3)n2)cc1 | 87 | 53 | i | i | i | i
Cc1[nH]c2ccccc2c1C(=O)CSC(=S)N1CCN(C)CC1 | i | i | i | i | i | i
O=C(N/N=C/c1ccc[nH]1)c1ccc(Cl)cc1 | 39 | 34 | i | i | i | i
CCn1cnc2cc(NCc3ccc(Br)cc3)ccc21 | 67 | 40 | i | i | i | i
Cc1ccc(NC(=O)COC(=O)c2ccnn2C)cc1 | i | 32 | i | i | i | i
O=C1c2ccccc2C(=O)N1CCc1nc2ccccc2c(=O)n1Cc1ccco1 | i | i | i | 35µM | i | i
COc1ccc(N2CCN(C(CNC(=O)C(=O)NC3CCCC3)c3ccco3)CC2)cc1 (stereo not drawn) | nt | nt | nt | i | nt | i
SMILES | Shiga toxin inh | CHX counter | FBPA Giardia inh | Sm TGR block | LmPK inhibitor | Tb PYK inh
O=C(Nc1ccc2c(c1)CCC2)c1cc(S(=O)(=O)Nc2ccc(F)cc2)c(Cl)cc1Cl | i | 19 | i | i | i | i
CC1=Nc2cc(C(=O)O)ccc2Sc2ccc(C)cc21 | i | 20 | i | i | i[11.5 µM] | i
COc1ccccc1CNC(=O)CN1C(=O)COc2ccc(S(=O)(=O)NC3CCCC3)cc21 | i | 21.5 | i | i | i | i
O=C(Nc1ccc(Cl)cn1)c1ccc(COCC(F)(F)C(F)F)o1 | 67.5 | 18.3 | i | i | i | i
Cc1nn(-c2ccc(C(=O)OC(C)C)cc2)c(C)c1[N+](=O)[O-] | 62 | 32 | i | i | i | i
COc1ccc(CCn2c(-c3ccco3)nc3nc4ccccc4nc32)cc1 | 43 | i | i | 50µM | i | i
CCc1ccc2occ(CC(=O)Nc3ccc(C)c(C)c3)c2c1 | nt | nt | nt | i | nt | i
C[C@H](CO)N1C[C@H](C)[C@H](CN(C)S(=O)(=O)c2ccc(F)cc2)OCc2cnnn2CCCC1=O | nt | nt | nt | nt | nt | i
Cc1nnc(N2CCCC(C(=O)Nc3cccc(C(F)(F)F)c3)C2)c2nn(-c3ccccc3)c(C)c12 (stereo not drawn) | nt | nt | nt | i | nt | i
CC(C)(C)n1cnc2cc(NC(=O)c3cccs3)ccc21 | 104 | 34 | i | i | i | i
CC(=O)c1ccc(N2CCN(C(=O)c3ccc(Cn4c(=S)[nH]c5ccc(N6CCOCC6)cc5c4=O)cc3)CC2)cc1 | 59 | i | i | i | i | i
Cc1cc(N2CCN(C)CC2)nc2ccc(NC(=O)Nc3cccc(Cl)c3)cc12 | nt | nt | nt | i | nt | i
Cc1c(C(=O)NC2=NCCS2)oc2ccccc12 | 56 | 33 | i | i | ? | i
O=C(CN1CCOCC1)N/N=C/C(Br)=C\c1ccccc1 | i | i | i | i | i | i
CCCCCCCC#Cc1ccccc1/C=N/S(=O)C(C)(C)C (stereo not drawn) | nt | nt | i[12.9 µM] | nt | nt | nt
C/C(=N\NC(=O)c1cc(C)oc1C)c1ccc2c(c1)OCO2 | 121.6 | 47.5 | i | i | i | i
CCOc1ccc(S(=O)(=O)N2CCN(c3c(C)cccc3C)CC2)c2ccccc12 | nt | nt | nt | i | nt | i
CC1=CC(C)(C)Nc2ccc(OS(=O)(=O)c3ccc(C)cc3)cc21 | 40.2 | i | i | ? | i | i
O=C(Nc1cc(Cl)cc(Cl)c1)c1cc(S(=O)(=O)N2CCC3(CC2)OCCO3)ccc1F | nt | nt | nt | i | nt | i
COc1cc(CN2C[C@@H](CO)O[C@@H](n3cnc4c(NCc5ccco5)ncnc43)C2)cc(OC)c1OC | nt | nt | nt | nt | nt | i
CCc1ccc(NC(=O)N2CCCCCC2)cc1 | 87 | 49 | i | i | i | i
CC1CCC(NC(=O)Cn2ncc3ccccc32)CC1 (stereo not drawn) | + | 18 | i | i | i | i
O=C(O)/C=C/C(=O)Nc1ccc(Cl)c(C(=O)O)c1 | 51 | 19 | i | i | i | i
CCCN(CC(=O)Nc1cc(Cl)ccc1Cl)C(=O)/C=C/c1cc(OC)ccc1OC | nt | nt | nt | nt | nt | i
COc1ccc(C(=O)CCN2CCN(c3ccc(OC)cc3)CC2)cc1 | i | i | i | i | i | i
O=C(NN=Cc1ccc2c(c1)CCN2)c1cccs1 | nt | nt | nt | nt | nt | i
COc1ccc(Cn2c(=O)[nH]c3cc(C(=O)NCCC(C)C)ccc3c2=O)cc1 | nt | nt | nt | i | nt | i
O=S(=O)(N/N=C\c1cn(-c2ccccc2)nc1-c1ccccc1)c1ccccc1 | i | i | i | i | i | i
CSc1ncc(C(=O)NCc2cccc(Br)c2)c(-c2ccccc2)n1 | nt | nt | nt | i | nt | i

Assay outcomes from PubChem BioAssay.
